Screening results (PubChem)
EphB4 ephrin blk = EphB4-ephrin-B2 interaction antagonists, primary screen, biochemical, TNYL-RAW peptide probe, fluorescence polarization; AID 720, 2007; EphB4 LBD / TNYL-RAW-Alexa532 peptide; inhibition, % at 7 µM; actives 0.15% (n = 97,000); Ephrin type-B receptor 4 (Homo sapiens), P54760;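 active = inhibition above the screen-wide mean inhibition plus 3 SD, cut at about 15% in these data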
CYP2C9 inh = blockers of cytochrome P450 2C9 activity – biochemical, luminescence, ADME assay, primary screen. CYP2C9 Supersomes, luciferin-H conversion. inhibition, % at 5 µM. actives 20% (n = 96,000). AID 777, 2007;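 active = blocking of liver enzyme CYP2C9 beyond about 50% at 5 µM, limit read from the data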
CYP2C9 activ = human CYP2C9 activators, primary screen, biochemical, luminescence. recombinant CYP2C9, luciferin-H conversion; hits give high values; factor 1 = untreated enzyme, 0 = blocked. activation factor at 5 µM. actives 1.4% (n = 96,000);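 active = activation factor of 2 or more for CYP2C9 at a 5 µM dose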
CYP2C19 inhib = blockers of cytochrome P450 2C19 activity – biochemical, luminescence, ADME assay, primary screen; P33261; CYP2C19 Supersomes, luciferin-H EGE luminescence, 30 min; inhibition, % at 5 µM; actives 21% (n = 96,000);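 active = CYP2C19 inhibition above a set limit at 5 µM in the primary screen, cut at about 50% in these data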
Target sequence (P33261 whole entry, looked up): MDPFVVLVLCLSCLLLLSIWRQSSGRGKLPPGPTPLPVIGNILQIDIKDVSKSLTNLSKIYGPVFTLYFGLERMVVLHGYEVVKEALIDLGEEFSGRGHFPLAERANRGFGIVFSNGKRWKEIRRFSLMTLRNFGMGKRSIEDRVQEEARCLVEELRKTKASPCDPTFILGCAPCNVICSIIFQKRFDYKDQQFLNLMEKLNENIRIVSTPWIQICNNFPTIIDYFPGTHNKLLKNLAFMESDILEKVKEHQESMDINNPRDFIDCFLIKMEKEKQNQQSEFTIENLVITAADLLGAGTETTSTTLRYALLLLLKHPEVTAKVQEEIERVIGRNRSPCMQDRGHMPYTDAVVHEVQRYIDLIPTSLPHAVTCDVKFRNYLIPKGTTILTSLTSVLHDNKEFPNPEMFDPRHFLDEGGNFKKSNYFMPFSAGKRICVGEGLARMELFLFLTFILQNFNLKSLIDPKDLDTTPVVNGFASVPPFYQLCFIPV
CYP2C19 activ = human CYP2C19 activators, primary screen, biochemical, luminescence. recombinant CYP2C19, luciferin-H EGE luminescence; hits give high values; 0 = fully inhibited enzyme, 1 = untreated enzyme. activation factor at 5 µM. 96,000 tested, under 10 active. AID 1025, 2008;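 active = activation factor of at least 2 at 5 µM in the primary screen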
Hits are given with their value; i = inactive; nt = no result given. Shown are actives, neighbours in structure and some others; about 27% of the full set was active somewhere.

SMILES | EphB4 ephrin blk | CYP2C9 inh | CYP2C9 activ | CYP2C19 inhib | CYP2C19 activ
COc1cccc(-n2c(SCC(=O)O)nnc2-c2cccnc2)c1 | i | i | i | i | i
CCOC(=O)c1ccc(NC(=O)CC2C(=O)N(c3ccc(F)cc3)C(=O)N2CCCOC)cc1 (configuration not stated) | i | i | i | i | i
Brc1ccc(-c2nc(-c3ccncc3)no2)o1 | i | i | i | 91.4 | i
O=C(NC(=S)Nc1ccc(Oc2ccc(Cl)cc2)cc1)c1ccccc1 | i | i | i | i | i
CCN=c1sc(C(=O)NCCc2ccccc2)cc(=O)n1CC | i | i | i | i | i
CCCCNc1nc(-c2ccccc2)c(C(=O)OCC)cc1C#N | i | 56 | i | i | i
COc1cc(CNn2nnnc2N)cc(Br)c1OCc1c(Cl)cccc1Cl | i | i | i | i | i
CCOC(=O)Cc1csc(NC(=O)CSc2nnnn2-c2ccc(F)cc2)n1 | i | i | i | i | i
Cc1ccc(C(=O)NC2CC(C)(C)NC(C)(C)C2)cc1C | i | i | i | i | i
O=C(CCS(=O)(=O)c1ccc(Br)s1)N1CCc2ccccc21 | i | i | i | i | i
CCn1c2ccccc2c2nnc(SCC(=O)Nc3ncccn3)nc21 | nt | i | i | i | i
COc1ccc2[nH]c3c(NCc4ccco4)ncnc3c2c1 | i | i | i | i | i
C=CCC(CC=C)(NC(=O)c1ccccc1C)c1ccccc1 | i | i | i | 51 | i
CC(C)NC(=O)Cn1c(SCC(=O)N2c3ccccc3CC2C)nc2ccccc21 (configuration not stated) | i | 91 | i | 61 | i
CCc1nc(-c2ccccc2)cc(=O)[nH]1 | i | i | i | i | i
Cc1ccccc1CNS(=O)(=O)c1ccc2c(c1)OCCO2 | i | nt | nt | nt | nt
CCOc1cc(C(=O)NCCOC)ccc1OC | i | i | i | i | i
COc1ccc(NC(=O)NC2(C(=O)N3CCCCCC3)CCCCC2)cc1 | i | 60 | i | i | i
COc1cccc(NC(=O)C(NCC2CCCCC2)c2ccccc2)c1 (configuration not stated) | i | 77 | i | 79 | i
Cn1nnnc1SCCNCC#Cc1ccccc1 | i | i | i | 85.3 | i
CCCOc1ccc(N2C(=O)CC(N(O)c3ccccc3)C2=O)cc1 (configuration not stated) | i | i | i | i | i
CCOc1ccc(-c2noc(CCC(N)=O)n2)cc1OCC | nt | i | i | i | i
O=C(OCC#CCSc1nc2ccccc2o1)c1ccco1 | i | 57 | i | 74 | i
CCOCCCNC(=O)C1CCN(S(=O)(=O)CC)CC1 | i | i | i | i | i
O=C(Cc1cccs1)N1CCCC(c2nc3c(nnn3Cc3cccc(Cl)c3)c(=O)[nH]2)C1 (configuration not stated) | i | 96 | i | 66 | i
SMILES | EphB4 ephrin blk | CYP2C9 inh | CYP2C9 activ | CYP2C19 inhib | CYP2C19 activ
CCOCCSC1=C(C#N)C(c2cccs2)C(C(C)=O)=C(C)N1 (configuration not stated) | i | 83.4 | i | 89.6 | i
O=S(=O)(Nc1nc2ccccc2[nH]1)c1ccccc1 | i | i | i | i | i
CCOC(=O)N1CCC(N(C(=O)Nc2cccc(OC)c2)C(C)CC)CC1 (configuration not stated) | i | i | i | 55.8 | i
CCOC(=O)c1nnn(-c2nonc2N)c1CN1CCc2ccccc2C1 | i | 58.0 | i | i | i
Cc1nc2nc(SCC(=O)N3CCOCC3)nn2c(C)c1Cc1ccccc1 | i | i | i | i | i
CC1CCc2cc(F)ccc2N1C(=O)C1(C)CC1(Cl)Cl (configuration not stated) | i | i | i | 56 | i
Cc1cc(NC(=O)CSc2cn(C)c3ccccc23)no1 | i | i | i | 94.8 | i
O=c1n(Cc2ccc(Cl)cc2)c2sc3c(c2c2ncnn12)CCCC3 | i | 85 | i | i | i
COc1ccc(-n2c(N3CCN(C)CC3)nc3sc4c(c3c2=O)CCCCC4)cc1 | nt | i | i | 64 | i
COc1cc2c(C(=O)N3CCN(c4cccc(Cl)c4)CC3)cn(CC(C)C)c(=O)c2cc1OC | i | 58 | i | i | i
CC(=O)N1CCc2cc(S(=O)(=O)NCCC(=O)N3CCN(c4ccccn4)CC3)ccc21 | i | i | i | i | i
COc1ccc(Nc2nc(N3CCCC3)c3ccccc3n2)cc1 | nt | i | i | i | i
Cc1cc2oc(=O)cc(CSc3nc(N)cc(N)n3)c2cc1C(C)C | i | 77.0 | i | i | i
CS(=O)(=O)N1CCN(Cc2ccccc2C(F)(F)F)CC1 | i | i | i | 73 | i
O=C(CCC1CCCCC1)NCc1cccs1 | i | i | i | i | i
C=CCc1ccccc1OCC(O)CN1CCN(c2ccccc2F)CC1 (configuration not stated) | i | 54.8 | i | 65.6 | i
COc1cc(C(=O)NCc2cccc3ccccc23)ccc1OCc1ccccc1 | i | 69 | i | i | i
COc1cc(C(=O)N(CCc2ccccc2)C2=CC3CCC(C2)N3C)cc(OC)c1OC (configuration not stated) | i | nt | nt | nt | nt
COc1ccc(-c2noc(CCC(=O)NC3CCN(Cc4ccccc4)CC3)n2)cc1 | i | 84 | i | 73 | i
Cn1cc([N+](=O)[O-])c(C(=O)Nc2nc(-c3ccc(Cl)cc3)cs2)n1 | i | i | i | i | i
CCOC(=O)CSc1nc2sc3c(c2c(=O)n1C1CCCCC1)CCN(C)C3 | i | nt | nt | nt | nt
Cc1nn(-c2ccccc2)c(C)c1C(=O)OC/C(O)=C(\C#N)c1nc2ccccc2[nH]1 | i | 64.4 | i | 62.3 | i
CCn1cc(/C=C(/C#N)S(=O)(=O)c2ccccc2)cn1 | i | i | 3 | i | i
CCn1c(SCC(=O)NCc2ccco2)nnc1-c1c[nH]c2ccccc12 | i | i | i | i | i
CN(CC(CC(=O)Nc1nncs1)c1ccccc1)S(=O)(=O)c1ccc(Br)cc1 (configuration not stated) | i | 56.6 | i | 94.5 | i
C=CCOC(=O)C1=C(C)NC(SCC(=O)Nc2nccs2)=C(C#N)C1c1cccs1 (configuration not stated) | i | i | i | i | i
N#Cc1nc(Cc2cccc3ccccc23)oc1N1CCOCC1 | i | i | i | i | i
